Screens (PubChem)
An excerpt weighted towards active compounds, which were near 5.3% of everything screened.
Mot1-301 SUMO = inhibitors of SUMOylation pathway: yeast Mot1-301 growth rescue. S. cerevisiae Mot1-301 growth rescue, ATP luminescence, 38.5C; percent above DMSO median, 100 means doubled. growth rescue, % at 18.8 µM. 320,000 compounds, 1% hits;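 active = every valid replicate shows activation above 250% relative to neutral control wells; inactive = the rest, any valid replicate at or below 250%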;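 also: OY570 slx delta 5 strain wells were the positive control but not used for scaling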
M18AAP inhibitor = blocks P. falciparum M18 aspartyl aminopeptidase. recombinant PfM18AAP, H-Glu-NHMec fluorogenic cleavage. inhibition, % at 7.35 µM. 290,000 compounds, 1.2% hits;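 active = inhibition above the campaign mean inhibition over all tested compounds plus 3 SD, cut at about 28% in these data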;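 also: 0% = plate median of test compound wells and 100% = 2 mM ZnCl2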
HIF activator = HIF pathway transcriptional activation | U2OS HRE-luciferase reporter, luminescence; normalized: DMSO 0%, desferrioxamine 100% | activation, % at 7.5 µM (by protocol) | 300,000 compounds, 0.32% hits | AID 1910;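 active = mean activation of at least 10% of the iron chelator positive control signal, with at least half of replicates also reaching 10%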
ALR inh = blocks human ALR sulfhydryl oxidase activity | P55789 | purified ALR, DTT oxidation, H2O2 HRP-luminol luminescence | inhibition, % (concentration not given with the values) | 290,000 compounds, 3.8% hits | AID 485317;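 active = mean replicate inhibition above about 79%, with every replicate also reaching it, limit read from the data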
Target sequence (P55789 whole entry, looked up): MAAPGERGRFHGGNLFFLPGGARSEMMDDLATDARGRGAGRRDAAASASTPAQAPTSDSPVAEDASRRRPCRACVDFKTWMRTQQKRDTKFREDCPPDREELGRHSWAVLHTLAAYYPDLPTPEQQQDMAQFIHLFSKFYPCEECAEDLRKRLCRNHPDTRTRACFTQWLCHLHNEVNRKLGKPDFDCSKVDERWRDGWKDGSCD
Numbers without * were called inactive; . = no result given.

SMILES	Mot1-301 SUMO	M18AAP inhibitor	HIF activator	ALR inh
O=C(CN1CCCC1)Nc1ccc(-c2nc3cc(NC(=O)CN4CCCC4)ccc3o2)cc1	-17.0	-7.6	12.6*	1.6
Nc1cc(C(=O)c2ccccc2)ccc1[N+](=O)[O-]	9.6	-11.5	-0.1	-2.6
CCOC(=O)CC(=O)CSc1n[nH]c(=O)[nH]c1=O	-6.9	-7.0	-0.1	32.4
COc1ccc([C@H]2CC(=O)C=C(c3cccc(CO)c3)C2)cc1	-12.8	.	.	13.8
S=C(Nc1ccc(Nc2ccccc2)cc1)N1CCN(c2ncccn2)CC1	158.2	1.8	-0.4	98.3*
C[C@@H](NC(=O)[C@@H]1Cc2ccccc2CN1)C(=O)Nc1ccc2c(c1)OCO2	88.2	1.1	1.2	.
CCCC(=O)Nc1ccc(-c2csc(NNC(C)=O)n2)cc1	0.9	11.0	-0.4	98.6*
CC/C(=N/Nc1ccccc1C)c1cnnc(SC)n1	16.9	8.9	-0.5	-8.0
Cc1nc(CN(C)C(=O)c2cc(COc3ccc4ncccc4c3)on2)cs1	-17.4	-2.8	-0.2	-162.6
O=C(NCCc1ccccc1)C1CCC(CNS(=O)(=O)c2cccc3cccnc23)CC1 (configuration not stated)	-7.6	0.3	0.4	2.1
COC(=O)c1c(C(=O)OC)c(-c2ccc(Cl)cc2)n2c1CS(=O)(=O)C2	98.2	6.8	0.0	-4.5
CCn1c(-c2cc(Br)ccc2O)n[nH]c1=S	-2.9	18.4	-0.2	98.1*
CCN(CC)S(=O)(=O)c1cc(NC(=O)CSc2nc3c(cc2C#N)C(=O)CC(C)(C)C3)ccc1C	-30.3	2.7	0.1	98.7*
CCN(Cc1ccc(OC)c(F)c1)C(=O)CCl	22.5	-6.4	-4.8	96.6*
COc1ccc(C(NC(=O)c2cccnc2)c2cc(Cl)c3cccnc3c2O)cc1OC (configuration not stated)	26.5	5.8	11.9*	-16.9
CCOC(=O)C1=C(C)OC(N)=C(C#N)C1c1ccc(C)s1 (configuration not stated)	514.6*	-8.4	0.7	.
Cc1ncc([N+](=O)[O-])n1CC(=O)Nc1ccc(OC(F)(F)Cl)cc1	-9.0	0.0	0.8	-4.6
CCOC(=O)c1c(S(=O)(=O)NCc2ccco2)c(C)n(C)c1C	-23.6	-1.3	0.7	-5.9
O=C(CSC1CC(=O)N(c2ccc(C(=O)O)cc2)C1=O)Nc1ccc(Cl)cc1 (configuration not stated)	8.8	-30.5	0.8	98.2*
COc1cc(/C=N/NS(=O)(=O)c2ccc(C)c([N+](=O)[O-])c2)ccc1O	15.6	9.4	0.1	99.4*
CC(=O)NNc1nc(-c2ccc(C)cc2)cs1	8.2	26.3	0.6	83.1*
Cc1ccc(Nc2nnc(-c3ccccc3N)o2)cc1C	10.4	-2.2	12.8*	-5.8
O=C(Cc1cccs1)N1CCCC(c2nc3c(nnn3Cc3ccccc3Cl)c(=O)[nH]2)C1 (configuration not stated)	-5.0	2.7	-0.2	-6.7
Nc1nonc1-n1nnc(C(=O)N/N=C/c2cc(Cl)ccc2O)c1CN1CCCCCC1	3.0	.	1.6	0.6
CC1CCC2(CC1)NC(=O)N(NC(=O)c1cccc(N(C)C)c1)C2=O (configuration not stated)	-10.3	.	.	-3.0
SMILES	Mot1-301 SUMO	M18AAP inhibitor	HIF activator	ALR inh
O=C(NC(CSSCC(NC(=O)c1ccccc1)C(=O)O)C(=O)O)c1ccccc1 (configuration not stated)	62.6	-14.6	-0.1	0.0
COC(=O)c1cn(C(=O)c2cccc(C)c2)c2ccccc12	20.4	-0.6	0.1	-24.8
COC(=O)c1cn(C(=O)c2cc(C)cc(C)c2)c2ccccc12	-6.9	-5.7	-0.1	0.7
CC(/C=C/c1ccccc1)=N\NC(=O)Cn1nc(C)cc1C	1.9	0.0	-2.2	-1.6
CC(Oc1cccc(Cl)c1)C(=O)Nc1ccc(N2CCOCC2)cc1N1CCOCC1 (configuration not stated)	4.5	.	-0.5	97.8*
CCCCn1c(NCc2ccccc2O)nc2ccccc21	-11.2	0.7	0.1	97.6*
CCOC(=O)C1=C(C)N=c2s/c(=C\c3cccc(OCC(=O)O)c3)c(=O)n2C1c1ccccc1 (configuration not stated)	94.5	11.1	1.4	6.7
O=C(Nc1ccccc1)N(Cc1ccccc1)C1=NCCS1	31.2	-1.0	.	98.7*
CCCC(C)NC(=O)CN1C(=O)NC2(CCc3ccccc32)C1=O (configuration not stated)	-31.2	1.2	39.6*	-3.3
CC(=O)NC(c1ccc(C)cc1)c1cc(Cl)c2cccnc2c1O (configuration not stated)	-3.1	4.3	9.8*	17.9
CC(C)CCN1C(=O)c2ccc(C(=O)Nc3ccccc3C(=O)O)cc2C1=O	-12.7	2.5	-3.9	97.6*
CCn1c2ccccc2c2cc(NC(=O)CSc3nccc(=O)[nH]3)ccc21	0.1	12.3	0.5	98.4*
Cc1ccc2cccc(NC3OC(=O)c4ccccc43)c2n1 (configuration not stated)	-21.0	28.5*	-1.4	-2.1
